Results published in PubChem BioAssay AID422 (Emory University Molecular Libraries Screening Center, 2006).
“And” between values parts separate entries of the source, which are not always exact repeats. Equal values may be shown once. The whole screen tested about 160,000 compounds, of which about 310 (0.19%) were called active. Rule as the data show it: active = inhibition above about 30%; inactive = the rest. The entries come from a sample that favours actives as a whole.

molecular target: 14-3-3 protein gamma (Homo sapiens) (UniProt P61981); test: 14-3-3 gamma/Raf peptide interaction modulators – biochemical, fluorescence polarization, primary screen (AID 422); conditions: FP, 14-3-3gamma / TMR-pS259-Raf peptide binding; at 40 µM; stronger effect = higher value;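 also: 0% = protein plus tracer without compound and 100% = blank with tracer alone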
Sequence (P61981 whole entry, looked up): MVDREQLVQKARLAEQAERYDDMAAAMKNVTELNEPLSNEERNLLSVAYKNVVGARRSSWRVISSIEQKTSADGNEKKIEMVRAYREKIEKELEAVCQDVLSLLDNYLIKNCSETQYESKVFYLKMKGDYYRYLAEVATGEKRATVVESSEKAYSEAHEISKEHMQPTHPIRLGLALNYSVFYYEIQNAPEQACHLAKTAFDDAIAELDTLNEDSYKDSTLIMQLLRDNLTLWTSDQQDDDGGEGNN

inhibition, inactive:
CSc1nnc2c(n1)OC(c1ccc3c(c1)OCO3)Nc1ccccc1-2 (stereo unspecified) 6.07%
COc1ccc(NC(=O)CSc2nc3nc(C)cc(C)n3n2)c(OC)c1 -15.5%
CCC(=O)N1CCc2cc(OC)c(OC)cc2C1COc1cccc(C(F)(F)F)c1 (stereo unspecified) -6%
CCN1C(=O)c2cccc3c(N)ccc1c23 5.38%
COc1ccc([N+](=O)[O-])cc1NC(=O)c1c([N+](=O)[O-])cnn1C -2.94%
Cc1sc(NC(=O)c2cc(=O)c3ccccc3o2)nc1-c1ccccc1 0.55%
COc1cc2c(=O)n(CC3CCCO3)c(=O)n(CC(=O)c3ccc(Br)cc3)c2cc1OC (stereo unspecified) -0.78%
CCN(CC)c1ccc2cc(C(=O)O)c(=O)oc2c1 -6.88%
S=c1[nH]nc(-c2cccs2)n1Cc1ccc2c(c1)OCO2 -5.66%
CCN1C(=O)c2cccc3c(S(=O)(=O)NC4CC(C)(C)NC(C)(C)C4)ccc1c23 -11.1%
O=C1c2cccc3cccc(c23)C(=O)N1c1cccc(O)c1 -4.23%
O=C(NCCn1cc(SCc2cccc(F)c2)c2ccccc21)c1ccccc1F 0.8%
O=C(CCSCc1cccc(F)c1)N1CCc2ccccc21 -8.82%
CC1CC(C)CN(C(=O)c2cc3c(=O)oc4ccccc4c3s2)C1 (stereo unspecified) -6.3%
COc1ccc(C2C=C(c3ccc(OC(F)F)cc3)Nc3ncnn32)cc1 (stereo unspecified) 4.5%
CC(C)CCNC(=O)c1ccc2c(c1)N(Cc1ccccc1)C(=O)CS2 3.32%
CC(=O)OCC#CCSc1nc2ccccc2o1 -1.9%
COC(=O)c1ccc2c(c1N)C(=O)c1ccccc1C2=O -200%
CCc1ccccc1NC(=O)c1cc2cc3ccc(OC)cc3nc2o1 17.8%
COc1ccc(C2Nc3ccccc3NC3=C2C(=O)CC(c2cccc([N+](=O)[O-])c2)C3)cc1 (stereo unspecified) 0.48%
COc1cc2c(cc1OC)C(COc1ccc3c(C)cc(=O)oc3c1)N(C(=O)c1cc(C)cc(C)c1)CC2 (stereo unspecified) -4.93%
CN(C)/C=C1/C(=O)Nc2ccccc21 -2.07%
O=c1c2ccc(-c3ncc(-c4ccccc4)o3)c3cccc(c32)c2nc3cccc4cccc(c43)n12 -3.12%
Cc1cc(NCCN2CCCCCC2)n2c(nc3ccccc32)c1C#N -60.5%
O=C(Nc1nc(-c2cccs2)cs1)c1ccc(S(=O)(=O)N2CCc3ccccc3C2)cc1 -43.5%
CCOC(=O)c1ccc(N2C(=O)C3CCCCC3C2=O)cc1 (stereo unspecified) -3.67%
Cc1c(Cl)cccc1NC(=O)c1cc(S(=O)(=O)N2CCC(C)CC2)ccc1F -5.5%
COc1ccc(NC(=O)Nc2cccc3cccnc23)cc1 -2.7%
COc1ccc(CNCC2OCCc3ccccc32)cc1OC (stereo unspecified) -5.29%
CC1CC(C)CN(CCCNC(=O)C2c3ccccc3C(=O)N(C)C2c2cccs2)C1 (stereo unspecified) 4.52%
CCCCNC(=O)C1CCC(=O)N1CCc1ccccc1 (stereo unspecified) -1.84%
C=C(C)Cn1c(-c2ccc(N(C)C)cc2)nc2ccccc21 -2.28%
CCCCOC(=O)c1cc(-c2ccccc2)nc2ccc(Br)cc12 2.65%
CC(C)(C)c1ccc(-c2nc(Cc3ccc(Cl)cc3)no2)cc1 -5.54%
CN(CCC#N)C(=O)CN1C(=O)COc2ccc(C(C)(C)C)cc21 2.44%
Clc1ccc2nc(-c3ccsc3)c(NC3CCCCC3)n2c1 1.17%
Cc1ccc2[nH]cc(C(=O)c3ccccc3)c(=O)c2c1 -15%
CCOC(=O)c1sc2ncnc(N3CCCC(C(=O)OCC)C3)c2c1C (stereo unspecified) -2.94%
O=C(O)c1c[nH]c2ccc(S(=O)(=O)N3CCN(c4cccc(Cl)c4)CC3)cc2c1=O -20.1%
Fc1ccc(Nc2nc(NCc3ccccc3)c3ccccc3n2)cc1 -3.64%
O=C(NCCc1ccccc1)C1Cc2ccccc2CN1S(=O)(=O)c1cccs1 (stereo unspecified) -6.94%
COc1cc([N+](=O)[O-])ccc1NC(=O)C1CC(=O)NC(=Nc2ccc(C)cc2)S1 (stereo unspecified) 1.95%
COc1ccc(NC(=O)c2cc([N+](=O)[O-])ccc2Cl)cc1OC -12.3%
O=C(NCCN1CCCC1)C1CCC(CNS(=O)(=O)c2ccc(Cl)cc2)CC1 (stereo unspecified) 1.41%
COC(=O)C1=CN(C)C=C(C(=O)OC)C1c1cc(OC)ccc1OC 1.92%
COc1cc(N=Cc2c(O)[nH]c3ccccc23)cc(OC)c1OC 1.7%
CN1CCc2c(n(-c3ccccc3)c3ccccc23)C1=O -14.8%
CCSCCSc1nc(C)cc(C)n1 -17.9%
Cc1ccc2nc(-c3cc(NC(=O)c4cc(Cl)ccc4[N+](=O)[O-])ccc3Cl)oc2c1 -15.8%
Cc1ccc(-c2nnc(NCc3ccccc3)c3ccccc23)cc1S(=O)(=O)N1CCOCC1 -13.1%
COc1ccc(CN2CCN(S(=O)(=O)c3cc(Br)c(Br)s3)CC2)c(OC)c1OC -1%
COc1ccc(C2=NN(c3ccccc3)C(c3ccc(F)cc3)C2)cc1 (stereo unspecified) -10.6%
Cc1c(Cl)cccc1N1C(=O)C2C3c4ccccc4C(c4ccccc43)C2C1=O (stereo unspecified) 1.55%
CC(NC(=O)C(Cc1ccc([N+](=O)[O-])cc1)N1C(=O)c2ccccc2C1=O)c1ccc(CCBr)cc1 (stereo unspecified) -10.4%
CSc1cccc(NC(=O)C2c3ccccc3C(=O)N3CCc4ccccc4C23)c1 (stereo unspecified) -1.47%
CC(=O)CCC=C(C)CCC=C(C)C -6.82%
COc1cccc(C=Nc2cccc(C(=O)Nc3cccc4ccccc34)c2)c1O 2.57%
CCCCCc1ccc(S(=O)(=O)Nc2cnc3ccccc3c2)cc1 0.52%
O=C(NC1CCCCNC1=O)c1ccc(N2CC3CC(C2)c2cccc(=O)n2C3)c(NC(=O)c2ccccc2Br)c1 (stereo unspecified) -4.63%
Nc1ccc2c3c(cccc13)C(=O)NC2=O 14.8%
Cc1ccc(C2OC3(C(=O)c4ccccc4C3=O)C3C(=O)N(c4ccc(Br)cc4)C(=O)C23)cc1 (stereo unspecified) -39.8%
O=C(Nc1cccc(-c2nc3ccccc3s2)c1)c1cccnc1Cl -17.9%
CCOC(=O)c1cc2c(=O)n3ccccc3nc2n(CCCOC)c1=NC(=O)c1cccc(Br)c1 0.86%
O=C1NC2=C(C(=O)c3ccccc32)C(c2ccccc2)S1 (stereo unspecified) 3.21%
CN(C)c1ccc(Nc2cc(N3CCCC3)c3noc4c3c2C(=O)c2ccccc2-4)cc1 -88.4%
CCSCCOC(=O)C1=C(C)NC(=O)NC1c1ccc(OC)cc1 (stereo unspecified) -1.92%
COc1ccccc1CNC(=O)c1cc(-c2ccc(Br)s2)nc2ccccc12 -1.85%
O=C(Nc1ccc(-c2nc3ccc(NC(=O)c4ccc(Br)o4)cc3[nH]2)cc1)c1ccc(Br)o1 -23.6%
COc1cc(C2Nc3ccccc3NC3=C2C(=O)CC(c2ccccc2Cl)C3)cc(Cl)c1O (stereo unspecified) -12.8%
O=C(Nc1nccs1)c1cc2cc(Cl)ccc2oc1=Nc1ccc(Br)cc1 -1.07%
O=C1C2CC=C(Cl)CC2C(=O)N1c1ccc(O)cc1 (stereo unspecified) -3.22%
Cc1cccc2cc(C#N)c(N3CCCC3)nc12 -5.89%
CC(C)(c1ccc(NC(=O)C(F)(F)F)cc1)c1ccc(NC(=O)C(F)(F)F)cc1 -13.8%
CC(=O)C1=NN(c2ccccc2)C(c2c[nH]c3ccccc23)N1c1ccc(N2CCOCC2)c(Cl)c1 (stereo unspecified) -3.29%
Cc1ccc(CNC(=O)CN2CCN(Cc3ccc(Cl)cc3)C2=O)cc1 -3.75%
CC1CCN(S(=O)(=O)c2ccc3ncn(CC(=O)N4CCN(Cc5ccccc5)CC4)c(=O)c3c2)CC1 1.95%
Cc1cccc(-n2ncc3c(N4CCc5ccccc54)ncnc32)c1 -10.6% and 1.75%
Cc1c(-c2nc3ccccc3c(=O)[nH]2)sc2nc(-c3ccccc3)nc(N)c12 -34.5%
COc1ccc2cc(-c3nnc(Nc4ccccc4F)s3)c(=O)oc2c1 -11.4%
COc1cccc(-c2nn(C)c3sc(C(=O)NCCCOC(C)C)cc23)c1 -12.3%
O=C(CC1Sc2ccccc2NC1=O)NCCCSC1CCCCC1 (stereo unspecified) 5.8%
COc1ccc(CN2C(=O)CCC2(C)C(=O)NC2CCCCCC2)c(OC)c1 (stereo unspecified) -7.62%
CC(C)(C)c1ccc(C2SCC(=O)N2c2ccccc2F)cc1 (stereo unspecified) -3.17%

inhibition, active:
CC(C)CCOC(=O)c1c2c(n3ccccc13)C(=O)c1ccccc1C2=O 34.6%
N#Cc1c(N2CCCCCC2)ncc2cc3ccccc3nc12 143%
O=C(Nc1ccc(-c2nnc(-c3ccccc3)o2)cc1)c1ccc(Br)o1 116%
COc1ccc(-c2nc(CS(=O)CC(=O)NCc3ccccn3)c(C)o2)cc1 (stereo unspecified) 99.2%
Cc1cc2c3c(ccc(N)c3n1)C(=O)c1ccccc1-2 127%
O=C(c1ccco1)N1CCN(c2ccc([N+](=O)[O-])c(NCc3cccnc3)c2)CC1 46.1%
Cc1[nH]c2ccccc2c1C=Nc1ccc(O)cc1 121%
CC1CN(C)C(C)CC1OC(=O)c1ccco1 (stereo unspecified) 34.5%
